Source: PubChem BioAssay
The list is not random: actives were taken first. Their share in the collection is about 2.8%.
PAX8 inh HTS: lowers PAX8-driven luciferase in RMG-I cells; 360,000 tested, 1.2% active; RMG-I TPO-luciferase reporter, SteadyGlo, 24 h; inhibition, % at 12.6 µM;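 active = mean replicate inhibition at least 60% with every replicate also reaching 60%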;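 also: luciferase light reporting Pax8 driven TPO promoter activity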
EWS-Fli block: blocks EWS/Fli oncoprotein-driven transcription. A673 NR0B1-luciferase reporter, viability-normalised. inhibition, % at 12.6 µM. 350,000 tested, 0.67% active. AID 651661;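 active = mean inhibition of at least 50% after viability correction, with every replicate also passing that limit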;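 also: firefly luciferase signal divided by Alamar Blue viability fluorescence both relative to DMSO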
TROY NFkB inh: inhibitors of TROY-dependent NF-kB signaling | Q293 LMP1-TROYcd NF-kB luciferase reporter, 4 h | inhibition, % at 10 µM | 360,000 tested, 0.98% active | AID 1347056;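 active = compounds whose plate-normalised and pattern-corrected inhibition of the luciferase reporter signal at the single screening dose is 50% or more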
TWEAK Fn14 block: blocks TWEAK-Fn14 interaction in a reporter cell assay; TWEAK-stimulated Fn14 reporter cells, luciferase luminescence, 8 h; 360,000 tested, 2% active; inhibition, % at 10 µM; in the data active = inhibition above about 50%
LGR2 antag: inhibitors of bursicon-induced Drosophila LGR2 receptor cAMP signaling. HEK293 LGR2, CRE-luciferase, bursicon-stimulated, 4 h. inhibition, % at 9.99 µM. 380,000 tested, 0.35% active. AID 720647;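 active = drop in luminescence signal, shown as inhibition above about 50% in the replicate tests, limit read from the data, passing the limit was not always enough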;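 also: agonist challenge used bursicon conditioned medium at about half maximal strength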
Large screens that a line does not name were inactive.

C[C@@H]1CCCCO[C@@H](CN(C)Cc2ccc(C(F)(F)F)cc2)[C@H](C)CN([C@H](C)CO)C(=O)c2cc(NC(=O)Cc3ccccc3)ccc2O1	PAX8 inh HTS 91 (no result: TROY NFkB inh, TWEAK Fn14 block)
O=C(NC1CC1)c1ccc(-c2nc3ccccc3s2)s1	TROY NFkB inh 70.8, TWEAK Fn14 block 96.7 (no result: PAX8 inh HTS, EWS-Fli block, LGR2 antag)
C[C@H](CO)N1C[C@H](C)[C@H](CN(C)CC2CCCCC2)OCCCC[C@H](C)Oc2ccc(NS(=O)(=O)c3ccc(Cl)cc3)cc2C1=O	EWS-Fli block 65 (no result: TROY NFkB inh, TWEAK Fn14 block)
Cc1nnc(N2CCCC(C(=O)NCc3ccc(OC(C)C)cc3)C2)c2nn(-c3ccccc3)c(C)c12 (stereo not given)	PAX8 inh HTS 73.1 (no result: EWS-Fli block)
Cc1ccc(CN2C(=O)c3ccccc3C2c2nnnn2-c2ccc3c(c2)OCCO3)cc1 (stereo not given)	none
CCCCCCCC[n+]1cccc(C(=O)N(CC)CC)c1	none (no result: LGR2 antag)
CCCC#Cc1ccc([C@H]2[C@H]3CN(S(=O)(=O)Cc4ccccc4)CCCCN3[C@H]2CO)cc1	PAX8 inh HTS 106 (no result: TROY NFkB inh, TWEAK Fn14 block)
Cc1cc(C(=O)N2CCc3ccccc32)n(-c2ccccc2)n1	none
CC(C)CN(C(=O)CN1CCCCCC1)c1c(N)n(CC(C)C)c(=O)[nH]c1=O	none
COc1ccc(NC(=O)Nc2ccc3c(c2)C(=O)N(C)C[C@H](OC)[C@@H](C)CN[C@H](C)CO3)cc1	none (no result: TROY NFkB inh, TWEAK Fn14 block)
COc1ccc(S(=O)(=O)N[C@@H]2C=C[C@H](CC(=O)O)O[C@H]2CO)cc1	none (no result: TROY NFkB inh, TWEAK Fn14 block)
O=C1c2ccccc2C(=O)C1c1ccnc2ccccc12	TWEAK Fn14 block 100 (no result: PAX8 inh HTS, EWS-Fli block, LGR2 antag)
C[C@@H]1CN([C@H](C)CO)C(=O)c2cc(NC(=O)Nc3ccccc3)ccc2O[C@@H](C)CCCCO[C@@H]1CN(C)C(=O)Cc1ccccc1	none (no result: TROY NFkB inh, TWEAK Fn14 block)
O=[N+]([O-])c1ccc(/C=N\NS(=O)(=O)c2ccc(F)cc2)o1	TWEAK Fn14 block 84 (no result: EWS-Fli block)
CNC[C@@H]1Oc2c(NC(=O)Nc3ccc(OC)cc3)cccc2C(=O)N([C@H](C)CO)C[C@H]1C	none (no result: TROY NFkB inh, TWEAK Fn14 block)
COc1ccc2c3c([nH]c2c1)[C@H](CO)N(S(C)(=O)=O)CC31CCN(C(=O)c2ccncc2)CC1	none (no result: PAX8 inh HTS, TROY NFkB inh, TWEAK Fn14 block)
Cn1nnnc1Sc1ncnc2scc(-c3cccc4ccccc34)c12	TWEAK Fn14 block 60
O=C(Nc1ccc(F)cc1)N[C@H]1CC[C@@H](CCNC(=O)c2cc(Cl)cc(Cl)c2)O[C@@H]1CO	none (no result: TROY NFkB inh, TWEAK Fn14 block)
Oc1ccc(C[C@@H](CN2CCC[C@@H]2CN2C(=S)NC[C@@H]2Cc2ccccc2)N2C[C@H](Cc3ccccc3)N(CCc3ccccc3)C2=S)cc1	none
CC(C)C#Cc1ccc([C@H]2[C@@H](CO)N3C(=O)CN(C(=O)c4ccc5c(c4)OCO5)C[C@H]23)cc1	none (no result: PAX8 inh HTS, TROY NFkB inh, TWEAK Fn14 block)
CCC(CC)C(=O)Nc1ccc(Sc2ccc([N+](=O)[O-])cc2)cc1	TROY NFkB inh 54.6 (no result: PAX8 inh HTS)
CN1c2ccc(-c3ccccc3)cc2[C@@H]2[C@@H](CCN2C(=O)Cc2ccccn2)[C@@H]1CO	none (no result: TROY NFkB inh, TWEAK Fn14 block)
COc1ccc(-c2nc(CN3CCN(c4ccccc4OC)CC3)c(C)o2)cc1	none
Cc1cc(Cl)ccc1OC(C)C(=O)N1CCCN(C(=O)C(C)Oc2ccc(Cl)cc2C)CC1 (stereo not given)	TWEAK Fn14 block 62.6 (no result: PAX8 inh HTS, EWS-Fli block, LGR2 antag)
O=C(CN1C(=O)c2ccccc2S1(=O)=O)c1ccccc1F	TROY NFkB inh 78, TWEAK Fn14 block 93, LGR2 antag 73 (no result: EWS-Fli block)
Cn1nnnc1SCc1nc2scc(-c3ccc(Cl)cc3)c2c(=O)[nH]1	none
Cc1ccc(C(C)C)c(OCC(=O)Nc2ccc3c(c2)nc(CCN2CCCCC2)n3C)c1	PAX8 inh HTS 83, EWS-Fli block inconclusive
Cc1c(C(=O)N(C)C)sc2nc(-c3ccccn3)[nH]c(=O)c12	none (no result: PAX8 inh HTS, EWS-Fli block, LGR2 antag)
O=C(c1ccc(S(=O)(=O)c2ccccc2Cl)c([N+](=O)[O-])c1)N1CCCCCC1	TWEAK Fn14 block 65.5 (no result: EWS-Fli block)
NC1(C#Cc2ccc3c(=O)c4ccccc4sc3c2)CCCCC1	TWEAK Fn14 block 81.4 (no result: LGR2 antag)
CSc1nc(N)c2c3c(sc2n1)COC(C(C)C)C3 (stereo not given)	none (no result: PAX8 inh HTS, EWS-Fli block, LGR2 antag)
O=C(O)c1ccccc1C(=O)NCCc1ccc(Cl)cc1	none
O=C(Nc1ccc2oc(-c3ccncc3)nc2c1)c1ccccc1	none
CCc1nc(NCC2CCCN2CC)c2nnn(Cc3ccccc3F)c2n1 (stereo not given)	TWEAK Fn14 block 69.3 (no result: PAX8 inh HTS, EWS-Fli block, LGR2 antag)
CC1(C(=O)NCc2cccc(C(F)(F)F)c2)CCN1Cc1cc2ccccc2o1 (stereo not given)	none
CN1CCN(C(=O)C[C@@H]2CC[C@H]3[C@@H](COC[C@@H](O)CN3CC3CCCC3)O2)CC1	none (no result: EWS-Fli block, TROY NFkB inh, TWEAK Fn14 block)
COc1cccc(/C=c2\s/c(=C\C(=O)C(C)(C)C)[nH]c2=O)c1	TWEAK Fn14 block 55.7
